Tests used:
Details in all cases: concentration: 1 μM,replicates: in singlicate; n = 1
[1] = tested on: T1, RSK4(Kin.Dom.1-N-terminal)
T1 construct: gene RPS6KA6

[2] = tested on: T2, RSK4(Kin.Dom.2-C-terminal)
T2 construct: gene RPS6KA6

[3] = tested on: S6K1
[4] = tested on: SBK1
[5] = tested on: SGK2
[6] = tested on: SGK3
[7] = tested on: SGK
[8] = tested on: SIK2
[9] = tested on: SIK
[10] = tested on: SLK
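Also: KINOMEscan kinase panel screen.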

| SMILES | %Inh [1] [%] | %Inh [2] [%] | %Inh [3] [%] | %Inh [4] [%] | %Inh [5] [%] | %Inh [6] [%] | %Inh [7] [%] | %Inh [8] [%] | %Inh [9] [%] | %Inh [10] [%] |
| --- | --- | --- | --- | --- | --- | --- | --- | --- | --- | --- |
| C[C@@H]1CCN(C(=O)N2CCCC2)C[C@@H]1N(C)c1ncnc2[nH]ccc12 | 18 | 31 | 2 | 19 | 3 | 27 | 0 | 6 | 11 | 21 |
| C[C@@H]1CNc2c(sc3ccc4nc(-c5ccncc5)ccc4c23)C(=O)N1 | 38 | 21 | 0 | 30 | 0 | 18 | 0 | 0 | 5 | 1 |
| Cl.Cl.NC[C@H](CC1CCCCC1)NC(=O)c1ccc(-c2ccnc3[nH]ccc23)s1 [GSK1581428] | 84 | 12 | 93 | 88 | 79 | 92.9 | 80 | 16 | 11 | 75 |
| COC(=O)Nc1nc2cc(Oc3ccc(NC(=O)Nc4cc(C(F)(F)F)ccc4Cl)cc3)ccc2[nH]1.Cl [GW697465] | 0 | 25 | 23 | 1 | 0 | 0 | 2 | 0 | 0 | 63 |
| c1ccc(Oc2ccc(Nc3ccnc4ccc(-c5ccccn5)cc34)cc2)cc1 [GW407034] | 4 | 14 | 2 | 60 | 0 | 0 | 0 | 0 | 0 | 10 |
| COc1cccc(C2=C(Nc3cccc(Cl)c3)C(=O)NC2=O)c1 [SB-341556] | 43 | 76 | 23 | 19 | 0 | 9 | 3 | 99.9 | 0 | 92.2 |
| O=c1[nH]cc(-c2ccc(O)cc2)c2sc(-c3ccncc3)cc12 [GSK1033723] | 0 | 15 | 0 | 9 | 0 | 2 | 0 | 0 | 0 | 1 |
| C[C@@H]1CNc2c(sc3ccc4nc(-c5ccc(O)cc5)ccc4c23)C(=O)N1 | 80 | 8 | 6 | 32 | 8 | 24 | 20 | 16 | 20 | 0 |
| CCCC(=O)Nc1n[nH]c2ncccc12 [SB-601436] | 0 | 0 | 0 | 2 | 17 | 10 | 7 | 0 | 0 | 0 |
| O=C(Nc1cccc(Oc2ccc3nccn3n2)c1)Nc1cccc(C(F)(F)F)c1 | 0 | 0 | 0 | 0 | 8 | 8 | 0 | 16 | 17 | 0 |
| COc1cc2nccc(Nc3ccc(Oc4ccccc4)cc3)c2cc1OC.Cl [GI261656] | 0 | 9 | 0 | 0 | 0 | 0 | 0 | 0 | 0 | 26 |
| CSc1nccc(-c2c(-c3ccc(F)cc3)ncn2CCCN2CCOCC2)n1.Cl [SB-217146] | 18 | 21 | 17 | 6 | 0 | 13 | 10 | 0 | 0 | 0 |
| CCn1c(-c2nonc2N)nc2cncc(Br)c21 [SB-738004] | 64 | 29 | 45 | 8 | 0 | 66 | 45 | 7 | 15 | 0 |
| CCNCC(Cc1ccccc1)NC(=O)c1cc(Br)c(-c2ccnc3[nH]ccc23)s1.Cl.Cl (stereo not drawn) [GSK1383280] | 33 | 18 | 67 | 70 | 9 | 82 | 65 | 0 | 0 | 0 |
| N#Cc1cccc(C(=O)NC2CCN(c3ccnc(Nc4ccc(F)cc4)n3)C2)c1 (stereo not drawn) [GSK1379708] | 0 | 0 | 1 | 2 | 5 | 0 | 0 | 0 | 7 | 16 |
| COc1ccc(Nc2nccc(N3CCC(NC(=O)c4cccc(C#N)c4)C3)n2)cc1 (stereo not drawn) [GSK1379730] | 0 | 0 | 0 | 6 | 0 | 0 | 0 | 0 | 18 | 30 |
| Cn1ccc2ncnc(Oc3ccc(NC(=O)Nc4cc(C(C)(C)C)on4)c(Cl)c3)c21 | 26 | 18 | 6 | 13 | 24 | 0 | 10 | 4 | 11 | 97.7 |

| SMILES | %Inh [1] [%] | %Inh [2] [%] | %Inh [3] [%] | %Inh [4] [%] | %Inh [5] [%] | %Inh [6] [%] | %Inh [7] [%] | %Inh [8] [%] | %Inh [9] [%] | %Inh [10] [%] |
| --- | --- | --- | --- | --- | --- | --- | --- | --- | --- | --- |
| O=C(NOCC1CC1)c1cc(Br)c(F)c(F)c1Nc1ccc(I)cc1Cl | 0 | 21 | 19 | 0 | 0 | 0 | 0 | 21 | 0 | 3 |
| Cc1nnc(-c2ccc3occ(-c4ccc(S(C)=O)cc4)c3n2)o1 (stereo not drawn) | 0 | 15 | 0 | 0 | 0 | 0 | 0 | 59 | 4 | 0 |
| CN1CCN(CCNc2nc3cc(Oc4ccc(NC(=O)Nc5cc(C(F)(F)F)ccc5F)cc4)ccc3[nH]2)CC1.Cl.Cl [GW768504] | 0 | 0 | 0 | 0 | 0 | 0 | 0 | 0 | 0 | 7 |
| Cl.c1ccc(Oc2ccc(Nc3ccnc4cc(-c5ccc(CN6CCNCC6)o5)ccc34)cc2)nc1 [GW567142] | 0 | 22 | 0 | 0 | 0 | 0 | 22 | 65 | 97.4 | 19 |
| CN(c1ccccc1CNc1nc(Nc2ccc3c(c2)CC(=O)N3)ncc1C(F)(F)F)S(C)(=O)=O | 67 | 2 | 22 | 3 | 0 | 32 | 18 | 40 | 16 | 94.8 |
| O=C1NCCc2[nH]c(-c3ccncc3)cc21 | 22 | 25 | 11 | 44 | 27 | 36 | 44 | 34 | 13 | 22 |
| O=C(NCC1CC1)c1ccc(-c2cc(C(=O)NC3CC3)ccc2F)cc1 [GW810445] | 0 | 0 | 0 | 4 | 0 | 0 | 7 | 0 | 2 | 0 |
| COC(=O)c1cccc(NC(=O)NC2CCN(c3ccnc(NCc4ccc(F)cc4)n3)CC2)c1 [GSK1379860] | 0 | 0 | 0 | 32 | 0 | 0 | 0 | 0 | 5 | 2 |
| CN1CCN(CCCNc2nccc(-c3c(-c4ccc(F)cc4)nn4cc(C(N)=O)ccc34)n2)CC1 [GW622475] | 0 | 91.6 | 8 | 23 | 0 | 8 | 0 | 9 | 7 | 63 |
| Cc1ccc2c(-c3ccnc(Nc4ccc(C(F)(F)F)cc4)n3)cnn2n1 [GW819776] | 23 | 0 | 29 | 8 | 0 | 0 | 9 | 2 | 0 | 21 |
| OCCn1cc(-c2cnc3nnn(Cc4ccc5ncccc5c4)c3n2)cn1 | 0 | 1 | 0 | 0 | 0 | 15 | 0 | 0 | 0 | 0 |
| FC(F)(F)c1cc(Br)cc(Nc2nccc(-c3cnn4ncccc34)n2)c1 [GW810578] | 13 | 0 | 4 | 0 | 0 | 17 | 2 | 0 | 14 | 13 |
| Cc1cccc(-c2nc(Nc3ccncc3)c3sccc3n2)n1 [GW869641] | 41 | 37 | 13 | 58 | 11 | 27 | 24 | 0 | 7 | 57 |
| COc1cc2ncn(-c3cc(OCC4CCCCC4)c(C(N)=O)s3)c2cc1OC [GSK204559] | 3 | 20 | 0 | 22 | 0 | 9 | 0 | 0 | 4 | 80 |
| COc1cccc(CNC(=O)NC2CCN(c3ccnc(Nc4cc(OC)c(OC)c(OC)c4)n3)C2)c1 (stereo not drawn) [GSK1379765] | 7 | 3 | 14 | 19 | 4 | 2 | 0 | 0 | 0 | 30 |
| COc1cc2c(Nc3ccc(NC(=O)c4ccccc4)cc3)ncnc2cc1OCCCN1CCOCC1 [GSK301329] | 0 | 0 | 24 | 14 | 2 | 1 | 0 | 4 | 2 | 58 |
